Shown are actives, neighbours in structure and some others; about 4% of the full set was active somewhere.
Mtb UGM inh = blocks M. tuberculosis UGM enzyme. actives 0.06% (n = 320,000). AID 504406. inhibition, % at 10 µM. purified UGM, fluorescence polarization probe displacement; in the data active = inhibition above about 10%, passing the limit was not always enough
Rv3671c inh = inhibits the M. tuberculosis serine protease Rv3671c | AID 2606 | P9WHR9 | actives 0.048% (n = 320,000) | inhibition, % at 5.96 µM; in the data active = inhibition above about 38%;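 note: extracellular domain of Rv3671c used as enzyme; 0% = enzyme with DMSO and 100% = no enzyme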
GDH-TPI counter-1 = inhibits GDH-TPI coupling enzymes, artifact for Mtb FBA screen. inhibition, % at 4.8 µM. GDH-TPI coupled enzyme counterscreen, NADH absorbance. actives 1.2% (n = 360,000); in the data active = inhibition above about 30%;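 note: 0% = DMSO wells and 100% = wells lacking the enzyme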
RecA splice inh = Mtb RecA intein splicing inhibition | cell-free RecA intein splicing, fluorescence | inhibition, % (test concentration not listed) | P9WHJ3 | actives 0.75% (n = 290,000); in the data active = inhibition above about 30%;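 note: 0% = vehicle wells and 100% = reference inhibitor control wells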
Target sequence (P9WHJ3 whole entry, looked up, canonical isoform): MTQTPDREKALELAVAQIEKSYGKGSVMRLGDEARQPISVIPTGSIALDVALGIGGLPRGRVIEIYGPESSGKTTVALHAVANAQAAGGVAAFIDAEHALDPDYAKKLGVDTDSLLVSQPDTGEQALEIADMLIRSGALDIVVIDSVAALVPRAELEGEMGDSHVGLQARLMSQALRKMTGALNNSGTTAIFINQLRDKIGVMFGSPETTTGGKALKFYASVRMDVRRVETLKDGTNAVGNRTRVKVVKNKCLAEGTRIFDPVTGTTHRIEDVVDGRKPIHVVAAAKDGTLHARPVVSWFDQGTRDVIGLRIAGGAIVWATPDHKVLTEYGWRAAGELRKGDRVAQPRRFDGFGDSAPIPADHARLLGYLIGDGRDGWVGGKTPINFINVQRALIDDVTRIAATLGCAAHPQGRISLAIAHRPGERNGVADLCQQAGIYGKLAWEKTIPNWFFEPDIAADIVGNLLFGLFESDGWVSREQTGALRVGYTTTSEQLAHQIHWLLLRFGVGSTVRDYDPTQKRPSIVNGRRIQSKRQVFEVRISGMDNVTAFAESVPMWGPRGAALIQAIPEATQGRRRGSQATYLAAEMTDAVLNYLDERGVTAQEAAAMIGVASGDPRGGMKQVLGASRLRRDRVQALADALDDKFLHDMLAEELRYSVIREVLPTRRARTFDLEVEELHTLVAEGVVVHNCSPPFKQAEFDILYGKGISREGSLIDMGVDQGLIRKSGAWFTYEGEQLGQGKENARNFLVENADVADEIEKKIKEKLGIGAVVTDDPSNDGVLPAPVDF
Mtb FBA inh = inhibits M. tuberculosis FBA enzyme; purified M. tuberculosis FBA, fluorescence read-out; inhibition, % at 1 µM; actives 2.3% (n = 360,000); AID 588726; in the data active = inhibition above about 27%;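 note: 0% = vehicle and 100% = reference inhibitor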
Mtb betalactam = beta-lactam sensitization of Mtb H37Rv; inhibition, % at 25 µM; M. tuberculosis H37Rv growth with meropenem, percent inhibition; actives 0.27% (n = 330,000);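 note: growth measured after seven days incubation then overnight dye step; 0% = bacteria only wells and 100% = bacteria with antibiotic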
Mtb FBA inh conf = Mtb FBA inhibition, confirmed | shares compounds with Mtb FBA inh | purified M. tuberculosis FBA, fluorescence read-out | inhibition, % at 1 µM | actives 78% (n = 5,600) | AID 651616; in the data active = inhibition above about 27%;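 note: 0% = vehicle wells and 100% = reference inhibitor wells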
GDH-TPI counter-2 = GDH-TPI inhibition counter-screen for FBA inhibitors | GDH-TPI coupled enzyme counterscreen, fluorescence | shares compounds with Mtb FBA inh | inhibition, % at 1 µM | actives 81% (n = 5,600); in the data active = inhibition above about 10%
GDH-TPI DR = GDH-TPI dose response counter-screen for Mtb FBA; shares compounds with Mtb FBA inh; GDH-TPI coupled enzyme assay, fluorescence, artifact counterscreen; IC50, µM; actives 79% (n = 170)
* marks the source's active call; other numbers are inactive results. Unless noted, the rule behind the calls is not given here.

Screening Cc1cc(/C=N/NC(=O)Cn2c3ccccc3c(=O)c3ccccc32)c(C)n1-c1ccc(Cl)cc1 returned GDH-TPI counter-1 8, RecA splice inh -47, Mtb FBA inh 83*, Mtb FBA inh conf 144* and GDH-TPI counter-2 119*.
For CCN(CC)c1ccc(C2NC(=O)c3ccccc3N2)cc1 (stereo unspecified) the results were GDH-TPI counter-1 29 and Mtb FBA inh 23.
For Cc1cccn2c(=O)c3cc(C(=O)NC4CCS(=O)(=O)C4)n(Cc4ccccc4)c3nc12 (stereo unspecified) the results were Mtb UGM inh 2, Rv3671c inh -12, GDH-TPI counter-1 22, RecA splice inh -197, Mtb FBA inh 40*, Mtb betalactam 11, Mtb FBA inh conf 114* and GDH-TPI counter-2 92*.
CCCCNc1c(-c2ccc(OC)c(SC(C)CC)c2)nc2cc(C)ccn12 (stereo unspecified) was read as Rv3671c inh 13, GDH-TPI counter-1 4, Mtb FBA inh 31*, Mtb betalactam 97, Mtb FBA inh conf 93* and GDH-TPI counter-2 91*.
`CCOC(=O)c1sc2nc(C)nc(NCc3ccccc3)c2c1C` gave Mtb UGM inh -3, Rv3671c inh -16, GDH-TPI counter-1 7, RecA splice inh 3, Mtb FBA inh 53*, Mtb betalactam 12, Mtb FBA inh conf -4 and GDH-TPI counter-2 0.
CC(=O)c1ccccc1OCCCCN1CCCCC1 was read as Mtb UGM inh 2, Rv3671c inh 3, GDH-TPI counter-1 0, RecA splice inh 1, Mtb FBA inh -1 and Mtb betalactam -10.
`CCOCCCNC(=O)c1cc2c(=O)n3cccc(C)c3nc2n1C` gave Mtb UGM inh -1, Rv3671c inh -3, GDH-TPI counter-1 14, RecA splice inh -10, Mtb FBA inh 15 and Mtb betalactam -2.
For COc1cccc(N2CCN(C(=O)c3ccc(OC)c(S(=O)(=O)NC4CC4)c3)CC2)c1 the results were GDH-TPI counter-1 0 and Mtb FBA inh -3.
Cc1cccc(-c2nc3ccc(C(=O)N4CCC5(CC4)OCCO5)cc3nc2-c2cccc(C)c2)c1 was read as Mtb UGM inh 0, Rv3671c inh 0, GDH-TPI counter-1 16, RecA splice inh 11, Mtb FBA inh 43*, Mtb betalactam 72, Mtb FBA inh conf 117* and GDH-TPI counter-2 79*.
Screening Cc1cccc2c1-c1sc(C(=O)Nc3ccccc3N3CCN(C)CC3)cc1CO2 returned Mtb UGM inh 0, Rv3671c inh -3, GDH-TPI counter-1 15, RecA splice inh 0, Mtb FBA inh 8 and Mtb betalactam 100.
For O=C(N/N=C/c1ccc2c(c1)OCO2)c1cc(-c2ccncc2)nc2ccccc12 the results were Mtb UGM inh 2, Rv3671c inh -19, GDH-TPI counter-1 23, RecA splice inh 0, Mtb FBA inh -7 and Mtb betalactam -1.
`COc1ccc(Nc2oc(-c3ccc(Cl)cc3)nc2C#N)cc1` gave Mtb UGM inh -1, Rv3671c inh -2, GDH-TPI counter-1 28, RecA splice inh -1, Mtb FBA inh -2 and Mtb betalactam -2.
CC(C)c1ccc(NC(=S)N2CCN(C)CC2)cc1 was read as Mtb UGM inh 0, GDH-TPI counter-1 8, RecA splice inh -2, Mtb FBA inh 32*, Mtb betalactam 3, Mtb FBA inh conf 0 and GDH-TPI counter-2 -4.
CN(C)CCNC(=O)c1c(NC(=O)c2ccccc2)sc2c1CCCC2 was read as Mtb UGM inh 1, Rv3671c inh -2, GDH-TPI counter-1 22, RecA splice inh 0, Mtb FBA inh 40*, Mtb betalactam 4, Mtb FBA inh conf 114* and GDH-TPI counter-2 109*.
`COc1ccc2[nH]c3c(=O)n4c(nc3c2c1)SCCC4` gave Mtb UGM inh 0, Rv3671c inh -12, GDH-TPI counter-1 1, RecA splice inh -1, Mtb FBA inh 71*, Mtb betalactam 0, Mtb FBA inh conf 103* and GDH-TPI counter-2 88*.
For CCOCc1cc(C)[nH]c(=O)c1C#N the results were Mtb UGM inh -1, Rv3671c inh -5, GDH-TPI counter-1 15, RecA splice inh 2, Mtb FBA inh 68*, Mtb betalactam 1, Mtb FBA inh conf 175* and GDH-TPI counter-2 148*.
CCOc1c2ccc(C(=O)NCCc3ccc(C)cc3)cc2nn1CC was read as Mtb UGM inh 2, Rv3671c inh 6, GDH-TPI counter-1 1, RecA splice inh 0, Mtb FBA inh 51*, Mtb betalactam 5, Mtb FBA inh conf 121* and GDH-TPI counter-2 105*.
`c1csc(-c2nc3ccccn3c2NC2CCCCC2)c1` gave Mtb UGM inh 1, Rv3671c inh 5, GDH-TPI counter-1 8, RecA splice inh -8, Mtb FBA inh 43*, Mtb betalactam 1, Mtb FBA inh conf 1 and GDH-TPI counter-2 -4.
`CC(C)CN(C(=O)COc1ccc2ccc(=O)oc2c1)C1CCS(=O)(=O)C1` (stereo unspecified) gave Mtb UGM inh 0, Rv3671c inh 1, GDH-TPI counter-1 10, RecA splice inh -1, Mtb FBA inh 22 and Mtb betalactam 0.
COC(=O)c1cc(C(=O)OCC(=O)c2ccc[nH]2)cc([N+](=O)[O-])c1 was read as Mtb UGM inh -1, Rv3671c inh -4, GDH-TPI counter-1 17, Mtb FBA inh 3 and Mtb betalactam 10.
For Cc1ccc(C(=O)NCN2CCN(c3ccccc3)CC2)cc1 the results were GDH-TPI counter-1 -1 and Mtb FBA inh -3.
CC(=O)NC12CC3CC(C1)CC(C(=O)Nc1cccc(S(=O)(=O)N4CCCCCC4)c1)(C3)C2 was read as GDH-TPI counter-1 -5 and Mtb FBA inh 1.
For N#Cc1c(NCCN)nc(-c2ccccc2)c2c1CCCC2 the results were Mtb UGM inh 1, Rv3671c inh 2, GDH-TPI counter-1 2, RecA splice inh 4, Mtb FBA inh 9 and Mtb betalactam -12.
Screening Cc1ccc(N(CC(=O)NCc2ccco2)C(=O)CCC(=O)Nc2ccccn2)c(C)c1 returned Mtb UGM inh 1, Rv3671c inh 0, GDH-TPI counter-1 -2, Mtb FBA inh 1 and Mtb betalactam 1.
